# Compound activity from PubChem BioAssay.
# TDP1 cell noCPT – qHTS for Inhibitors of human tyrosyl-DNA phosphodiesterase 1 (TDP1): qHTS in cells in absence of CPT. actives 15% (n = 420,000). Potency, µM (highest dose often 46.2 µM), for the others: at the highest dose activity change, negative = growth inhibition, hits mostly inhibitors. DT40 Tdp1-/- hTDP1 cells, no CPT, ATP luminescence, 48 h. AID 686978, 2013; also: potency is read from the fitted curve at half-maximal effect; nearly all actives have a fitted effect of over 55% in size
#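 Chicken DT40 Tdp1-/- cells stably complemented with human TDP1 were seeded at 400 cells/well with DMSO in place of 20 nM camptothecin. After compound pinning, cells grew at least 48 hr at 37 °C; viability read by CellTiter-Glo luminescence.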
# IL-1B inflam inh – qHTS for Inhibitors of Inflammasome Signaling: IL-1-beta AlphaLISA Primary Screen; THP-1 LPS/ATP IL-1B secretion, AlphaLISA, 16 h; stronger effect = lower value; activity change, % at 57.5 µM; actives 4.7% (n = 360,000); in the data active = activity change below about -50%; inconclusive = mostly about -30% to -49%
#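 Secreted IL-1B measured by AlphaLISA bead assay after 16 h compound exposure of THP-1 cells; compounds (final up to 57.5 uM) added 1 h before LPS (250 ng/mL) and ATP (1.25 mM) stimulation; lower signal means less secretion.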
# ELG1 DNA repair – qHTS screen for small molecules that inhibit ELG1-dependent DNA repair in human embryonic kidney (HEK293T) cells expressing luciferase-tagged ELG1; HEK293T ELG1-luciferase reporter, luminescence, 16 h; DNA damage induced by 5-fluorouridine; Potency, µM (top dose mostly 46.1 µM), for the others: top-dose activity change, negative = inhibition, most hits filed as inhibitors; actives 2.3% (n = 330,000); AID 504467, 2011; also: potency is read from the fitted curve at half-maximal effect; nearly all actives have a fitted effect of over 55% in size
#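 Luminescence from the luciferase reporter, measured 30 min after ONE-Glo reagent at room temperature, was the read-out. Beforehand, 2,000 cells per well were exposed for 16 hr at 37 °C to 5-fluorouridine together with compound or vehicle.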
# TDP1 block – qHTS Assay for Inhibitors of Tyrosyl-DNA Phosphodiesterase (TDP1); recombinant TDP1, AlphaScreen DNA substrate cleavage; Potency, µM (series often up to 130 µM), inactives show at the highest dose activity change, negative = inhibition, actives largely listed as inhibitors; actives 0.28% (n = 350,000); also: potency is read from the fitted curve at half-maximal effect; nearly all actives have a fitted effect of over 40% in size
# Target sequence (Q9NUW8 whole entry, looked up): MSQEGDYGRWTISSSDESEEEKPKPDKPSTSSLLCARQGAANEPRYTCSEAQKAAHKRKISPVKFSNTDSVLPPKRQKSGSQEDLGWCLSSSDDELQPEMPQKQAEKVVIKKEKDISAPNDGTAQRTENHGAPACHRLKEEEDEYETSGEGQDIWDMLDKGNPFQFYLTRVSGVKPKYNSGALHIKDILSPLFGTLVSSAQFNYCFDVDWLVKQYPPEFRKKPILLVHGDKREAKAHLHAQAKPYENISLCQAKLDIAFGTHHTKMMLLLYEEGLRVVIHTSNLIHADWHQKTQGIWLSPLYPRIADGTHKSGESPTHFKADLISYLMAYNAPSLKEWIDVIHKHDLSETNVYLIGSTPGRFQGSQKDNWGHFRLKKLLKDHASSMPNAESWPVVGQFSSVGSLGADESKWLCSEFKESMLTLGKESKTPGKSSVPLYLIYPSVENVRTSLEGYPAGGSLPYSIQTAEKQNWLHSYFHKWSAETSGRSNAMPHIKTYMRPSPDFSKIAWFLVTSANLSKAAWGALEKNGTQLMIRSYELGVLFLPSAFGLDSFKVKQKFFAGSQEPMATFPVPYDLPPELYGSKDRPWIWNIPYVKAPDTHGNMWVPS
#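 Compounds were preincubated with Tdp1 (1 nM final) for 15 min at room temperature before substrate (15 nM final) started a 5 min reaction; beads (10 ug/ml final) were then added for 10 min before AlphaScreen detection.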
# Giardia killer – Small Molecules that selectively kill Giardia lamblia: qHTS; actives 0.15% (n = 340,000); Giardia lamblia trophozoite viability; activity change, % at 7.66 µM, hits read low; in the data active = activity change below about -80%; inconclusive = between about -30% and that limit;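 also: parasites exposed to compound for two days anaerobically before the ATP read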
#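 Compounds were tested on trophozoites seeded at 100 cells/well and held 48 hrs at 37 deg C anaerobically. An ATP-based luminescent kit measured the remaining live cells.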
# TDP1 cell CPT – qHTS for Inhibitors of human tyrosyl-DNA phosphodiesterase 1 (TDP1): qHTS in cells in presence of CPT; actives 12% (n = 420,000); chicken DT40 Tdp1-/-;hTDP1 cells + 20 nM CPT, ATP luminescence, 48 h; Potency, µM (doses to about 46.2 µM), for inactives: at the highest dose activity change, negative = growth inhibition, most hits filed as inhibitors; AID 686979, 2013; also: potency is read from the fitted curve at half-maximal effect; nearly all actives have a fitted effect of over 55% in size
#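 Chicken DT40 Tdp1-/- cells stably complemented with human TDP1 were seeded at 400 cells/well in medium containing 20 nM camptothecin, exposed to pin-transferred compounds, and grown at 37 °C for at least 48 hr. Viability was read as ATP luminescence.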
# * = called active by the depositor; ? = inconclusive; / = not tested or not shown; [ ] = dose if it differs, or a comment. An excerpt weighted towards active compounds, which were near 19% of everything screened. Unless noted, calls follow the shape of the dose curve; as a rule, active = well fitted curve in the direction sought with a large enough effect; inconclusive = small, poorly fitted or top-dose-only effect, or another doubt; inactive = no such curve, though single readings can be large; an effect the other way counts as inactive or inconclusive. % is scaled to controls: 0 for no effect and ±100 for the full control effect.
SMILES,TDP1 cell noCPT,IL-1B inflam inh,ELG1 DNA repair,TDP1 block,Giardia killer,TDP1 cell CPT
O=C(Nc1ccc2c(c1)OCCO2)c1cccn(Cc2cccc([N+](=O)[O-])c2)c1=O,13µM*,/,/,10.4%,/,?
CCCCn1nnnc1C(CC)N1CCC2(CC1)C(=O)NCN2c1ccccc1 (stereo not given),?,-2.7,/,/,/,?
O=C(C1CCCCC1)N1Cc2ccccc2-n2nncc2C1,-110.8%,3.2,/,/,/,-104.2%
O=C1NC(=O)C(=Cc2csc3ccccc23)C(=O)N1,18.4µM*,-21.5,20.2%,/,1.2,16.4µM*
N[C@H]1C[C@H]1c1ccccc1,/,/,/,-3.6%[21 µM],/,/
COC(=O)C1=C(c2c(C)noc2C)C[C@@H]2CC[C@H]1N2C(=O)NCc1ccc(C(F)(F)F)cc1,?,18.3,16.6%,1.4%,-9.7,?
CCS(=O)(=O)C(C)(C)S(=O)(=O)CC,0.8%,/,/,/,/,4.7%
N=C1c2ccccc2CN1c1ccc(F)c([N+](=O)[O-])c1,?,-99.3*,-10.8%,-5.1%,-14.8,?
COc1cc(OC)c(NS(=O)(=O)c2cc(-c3cnc(C4CC4)o3)ccc2C)cc1Cl,6.51µM*,/,/,8.8%,/,13µM*
N#Cc1cccc(NC(=O)N2CCCC3(CCN(C(=O)Oc4ccccc4)CC3)C2)c1,-12.1%,/,/,/,/,0.5%
N#CC(C#N)=NNc1ccc(S(=O)(=O)N2CCCC2)cc1,16.4µM*,-26.0,-27.4%,5.3%,-4.1,?
O=C(NCC(c1ccco1)N1CCCC1)c1cccc(S(=O)(=O)N2CCc3ccccc32)c1 (stereo not given),9.2µM*,-9.9,/,/,/,18.4µM*
C[C@]1(O)CCC2C3CC[C@@H]4CC(=O)CC[C@]4(C)C3CC[C@@]21C (stereo not given in full),?,13.6,-3.6%,1.6%,-5.9,18.4µM*
COc1cccc(C(=O)CCN[C@@H](C)[C@H](O)c2ccccc2)c1,23.7µM*,/,/,/,/,13.3µM*
O=C1C=C2C(=CCOC2O)O1 (stereo not given),0.146µM*,/,/,5.1%[56.1 µM],/,0.103µM*
CC/C(=N\N1CCCCCC1)c1c(O)n(-c2ccccc2C)c(=O)[nH]c1=O,14.6µM*,2.2,-15.0%,8.0%,-7.5,20.6µM*
COc1nnc(-c2ccc(N3CCCCC3)c(NC(=O)c3ccccc3)c2)c2ccccc12,14.6µM*,/,/,5.3%,/,?
Cn1c(O)c(/C=C2\C=Nc3ccc(Br)cc32)c(=O)n(C)c1=O,-1.7%,19.7,24.1%,/,8.6,-17.9%
Cc1ccccc1-c1nc2ccccc2c(=O)n1C,-7.7%,13.4,13.7%,/,-6.4,3.0%
COc1cccc(C(c2nnnn2Cc2ccccc2)N2CCC(n3c(=O)[nH]c4ccccc43)CC2)c1OC (stereo not given),3.26µM*,0.0,/,/,/,2.59µM*
O=C(O)CCCc1ccc(N(CCCl)CCCl)cc1,0.651µM*,-1.3,-0.4%,8.7%,-5.4,0.461µM*
Cc1ccc(N=C(/N=C(\N)N[N+](=O)[O-])Nc2ccc(C)cc2)cc1,?,-2.3,/,/,19.6,?
CCOc1ccc(C(=O)Nc2ccc3nc(SCC(=O)N4CCCC4)sc3c2)cc1,?,/,/,-1.6%,/,?
NP(=O)(Oc1ccccc1)c1ccccc1 (stereo not given),-4.4%,20.6,/,/,9.9,8.1%
ClC1=C(Cl)C2(Cl)C(CBr)CC1(Cl)C2(Cl)Cl (stereo not given),-3.0%,/,/,14.0%,/,6.2%
SMILES,TDP1 cell noCPT,IL-1B inflam inh,ELG1 DNA repair,TDP1 block,Giardia killer,TDP1 cell CPT
CP(=O)(O)C1=CCNCC1,-1.1%,/,/,6.1%[56.1 µM],/,-6.8%
O=[N+]([O-])c1cccc(C2N3CCCN23)c1 (stereo not given),-0.5%,6.3,8.9%,-7.7%,-8.7,-5.7%
Cc1cccc(C)c1Oc1nc(-c2ccccc2)ncc1S(=O)(=O)c1ccccc1,18.4µM*,2.2,16.6%,-3.1%,5.6,?
Oc1c(Cl)cc(Cl)cc1Cl,/,/,/,5.9%,/,/
O=C1NCN(c2ccccc2)C12CCN(C(c1ccnc3ccccc13)c1nnnn1Cc1ccccc1)CC2 (stereo not given),?,-51.4*,/,/,/,?
Cc1cccc(C)c1N,/,/,/,6.5%,/,/
C[N+](=O)[O-],/,/,/,2.5%,/,/
Cc1ccc(-c2nn(C)c(=O)c3ccccc23)cc1CNC(=O)/C=C/c1ccccc1,?,-19.6,16.4µM*,3.8%,10.6,-24.0%
CC(=O)OCC12CC(OC(=O)CC(C)C)C(C)=CC1OC1C(O)C(OC(C)=O)C2(C)C12CO2 (stereo not given),0.0231µM*,-83.2*,/,/,?,0.0231µM*
COC(=O)C1=C(c2ccc(F)cc2F)C[C@@H]2CC[C@H]1N2C(=O)N1CCCCC1,18.4µM*,17.4,14.3%,0.3%,6.0,13µM*
C[C@@H](Cc1ccccc1)NCCC(c1ccccc1)c1ccccc1,6.4µM*,/,/,4.8%[56.1 µM],/,?
CCOc1ccc(-c2cc(C(=O)N3CCN(c4cccc(C(F)(F)F)c4)CC3)c3ccccc3n2)cc1,4.61µM*,/,/,2.6%,/,5.17µM*
Cc1ccc2c(CN3CC=C(c4ccccc4)CC3)cc(=O)oc2c1C,23.1µM*,0.7,12.4%,8.2%,11.9,?
CN(c1ccccc1)S(=O)(=O)c1cccc(C(=O)N2CCN(c3ccccn3)CC2)c1,16.4µM*,-11.5,?,5.1%,-6.8,18.4µM*
